The results in this text go back to ChEMBL document CHEMBL4513216, “Probing the Open Global Health Chemical Diversity Library for Multistage-Active Starting Points for Next-Generation Antimalarials” (ACS Infect Dis, 2020).

Each structure is given as a SMILES string. The campaign covered roughly 69,000 compounds. About 8,600 (12%) showed an effect of 50% or more. The entries come from a sample that favours strong results as a whole.

In this assay the test system is Plasmodium berghei. Put plainly: Screen against P. berghei liver stage (PbLuc), transformed with Luciferase, at 10uM. The format is functional, HepG2. As to conditions: tested at 10 uM.
Turning to `CN1CCCCC12Cc1ccccc1CN(C(=O)c1ccccc1)C2` (stereo unspecified), the INHIBITION is 10.1%. Next, `O=C(O)[C@@H]1CN(C(=O)CCN2CCCCC2)C[C@H]1c1ccccc1`: -24%; `CC(=O)Nc1ccc(CNCC(O)c2ccc(Cl)cc2)cc1` (stereo unspecified): 45.7%. Next, `COc1cccc(NC(=O)NCC2CCCN(C3CCOCC3)C2)c1` (stereo unspecified): 58.8%; `Nc1nnc(CCCn2nnc(-c3ccccc3F)n2)s1`: 44.7%; `COc1cccc(CN(C)C(C)C(=O)Nc2nc(C)c(C)s2)c1` (stereo unspecified): 39.3%. For `O=C(c1ccco1)N(CC(F)(F)F)C1CCCOC1` (stereo unspecified), the INHIBITION turned out to be 9.16%. Next, `Cc1nc2cc(=O)[nH]n2c(C)c1CC(=O)Nc1cn[nH]c1`: 53.9%; `COc1ccc(OC)c(C2CCN(C3CCOCC3)C2)c1` (stereo unspecified): -68.6%. Then `CN1CCOC(C)(C(=O)N2CCSCC2)C1` (stereo unspecified), with 18.3%; and `COCCN(C)C(C(=O)O)c1ccc(F)c(Cl)c1` (stereo unspecified), with 40.3%; and `CC(SCC(=O)N(C)CC(=O)NC1CC1)c1ccc(F)c(F)c1` (stereo unspecified), with -18.9%. Next, `Cn1c(CCC(=O)N2CCC3(CCCO3)CC2)nc2cccnc21`: 27.4%; `Cc1nnc(C(C)N(C)Cc2c(C)nn(-c3ccccc3)c2C)o1` (stereo unspecified): -10.8%; `CCCOC(=O)N1CCCC2(CCN(Cc3cccc(C#N)c3)C2)C1` (stereo unspecified): 2.7%.

For the molecule `CN(C)[C@@H]1CCN(C(=O)c2ccsc2)[C@H]1Cc1cnn(C)c1`, the INHIBITION is 48.3%. Then `Cc1ccc2c(c1)C1(CCN(C(=O)C3CC3)CC1)CC2N1CCOCC1` (stereo unspecified), with 10.7%. Then `c1ccc(OCc2nnn3c2CN(c2ncccn2)CCC3)nc1`, with 57.1%; and `COc1ccc2c(c1)CC(C(=O)N(C)CCCc1cnn(C)c1)CO2` (stereo unspecified), with -1.91%; and `Cc1cc(C(F)(F)F)nc(CCNC(C)Cn2cncn2)n1` (stereo unspecified), with 8.86%. Then `CCCNCc1cc2c(C)cc(C)cc2n2c(=O)n(C)nc12`, with 33%; and `CN(C)c1ccccc1CN1CCC(N2CCCC2=O)CC1`, with 25.2%. Consider `C[C@H](c1ccc(Cl)cc1)n1c(C2CC2)n[nH]c1=O`, for which the INHIBITION came out at 24.4%.

For `Cc1nc(NC2CCCC2)cc(C2CCN2c2ncccn2)n1` (stereo unspecified), the INHIBITION is recorded as 26.7%. Then `COCCNc1c(-c2ccc(C)cc2)c(=O)c1=O`, with 25.3%. Next, `CCC(CC)C(=O)n1ccn(S(=O)(=O)c2ccc(C)cc2)c1=O`: 14.3%; `CC(O)C(=O)N1CCC(c2[nH]ncc2-c2ccccc2)CC1` (stereo unspecified): 1.66%; `CCC(Nc1ccc(Oc2ccc(C#N)cc2OC)cc1)C(N)=O` (stereo unspecified): 73.1%. Then `O=C(O)CCc1cc2n(n1)CCN(Cc1ccc3[nH]ccc3c1)C2`, with -15.7%; and `O=C(CCc1cc(O)no1)N1CCCC(OCc2cccnc2)C1` (stereo unspecified), with 23.6%; and `O=C1CC2(CCN(Cc3ccc(Cl)s3)C2)C(=O)N1` (stereo unspecified), with 61.6%. Take `c1ccc(COCC2CN(Cc3ccsc3)Cc3nccn3C2)nc1` (stereo unspecified): the INHIBITION is recorded as 76.5%. Then `Cn1cccc1C(=O)N1CCC2(CC1)CN(c1ccccn1)CCO2`, with 28.5%; and `Cn1cccc1C(=O)N1CCC2(CC1)CN(c1ccccc1)C(=O)CO2`, with 33.4%; and `COC[C@]1(O)CCN(C2CCN(c3ccc(F)c(F)c3)CC2)CC1(C)C`, with 39.4%. Then `Cn1nc(C(=O)NC2(c3ccccc3)CCC2)ccc1=O`, with -4.35%. For the molecule `c1ccn(Cc2nnc3n2CCCN(Cc2ccoc2)C3)c1`, the INHIBITION was found to be -13.1%. Next, `CC(=O)c1cccc(NC(=O)NCCc2nnc[nH]2)c1`: 66.5%; `CC(c1nccs1)n1cc(-c2cc(CN3CCCCC3)cs2)nn1` (stereo unspecified): 21.5%; `Cc1noc(-c2ccc(N3CCC[C@H]3CO)nc2)n1`: 17.6%. As to `CC(C)c1nc2cc(NC(=O)c3n[nH]c4c3CCC4)ccc2n1C`, the INHIBITION was found to be 62.2%. Then `COc1ccc(N2CCN(C(=O)CCn3nnnc3C)CC2(C)C)cc1`, with -34.8%; and `OCCN1CCC(F)(F)C2(CCN(c3cnccn3)C2)C1` (stereo unspecified), with 16.6%; and `CC(C)CC(=O)NCc1cccc(OCCN(C)C2CCOCC2)c1`, with 71.3%. Take `CC(C)N1CCC(NC(=O)c2cn(-c3ccc(F)cc3)nn2)C1` (stereo unspecified): the INHIBITION was found to be 23.7%. Next, `Clc1ccc(CN2CCOC[C@H](Oc3cccnc3)C2)cc1`: -11.1%. Then `CCc1cc(N2CCN(c3ccc(Cl)cn3)CC2)n2nccc2n1`, with 81.2%; and `Cc1cccc(CN2C[C@@H]3COC[C@]3(CNC(=O)c3ccno3)C2)n1`, with -30%. `CCN(CC)c1ccc(C(=O)N2CCCC2Cn2cc(C)cn2)cn1` (stereo unspecified): the INHIBITION is reported as -4.75%. Next, `CN(C)c1ccc(C2CC(=O)Nc3c2cnn3Cc2ccco2)cc1` (stereo unspecified): 1.45%; `Cc1ccnc(C2COCCN2C)n1` (stereo unspecified): 8.905%.
